# VACV Venus inh: vaccinia inhibition (Venus reporter); 0.46% of 330,000 active; AID 720580; Vaccinia virus Venus reporter expression, fluorescence; Potency, µM (doses to about 36.5 µM), for inactives: at the highest dose activity change, negative = inhibition, actives largely listed as inhibitors; calls by dose curve; tested in A549 cells; further: potency means the concentration at half of the fitted maximal effect; nearly all actives have a fitted effect of over 30% in size
# Marburg entry inh: inhibitors of Marburg virus binding or cell entry. 1.8% of 300,000 active. Marburg virus pseudotyped entry inhibition, cell reporter. Potency, µM (titrated, usually from 37.8 µM), inactives show top-dose activity change, negative = inhibition, most hits filed as inhibitors. AID 540276; calls by dose curve; tested in HEK293 cells; further: potency means the concentration at half of the fitted maximal effect
# Vaccinia mCherry: vaccinia inhibition (mCherry reporter) | Vaccinia virus mCherry reporter infection, fluorescence | Potency, µM (top dose mostly 36.5 µM), for inactives: at the top dose activity change, negative = inhibition, actives largely listed as inhibitors | 0.63% of 310,000 active; calls by dose curve; tested in A549 cells; further: potency means the concentration at half of the fitted maximal effect; nearly all actives have a fitted effect of over 35% in size
# HCMV inh: human cytomegalovirus inhibition; 4.5% of 410,000 active; activity change, negative = inhibition, % at 57.5 µM; HFF cells, HCMV-luciferase reporter, 72 h; hits give low values; in the data active means activity change below about -60%; inconclusive means no clear call, values can overlap the other calls; inactive means above about -39%
#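 After 16 h attachment at 37C, HFF cells received test compound and HCMV-luciferase (1 PFU/cell); reporter luminescence read 72 h later, data normalized against buffer-only and known inhibitor Salinomycin.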
# FMDV inh: foot and mouth disease virus antiviral activity | 1.2% of 410,000 active | AID 1159524 | Potency, µM (doses to about 57.9 µM), for the others: at the top dose activity change, negative = inhibition, usual class: inhibitors | FMDV antiviral cell-based qHTS; calls by dose curve; tested in HEK293T cells; further: read-out not given here; potency means the concentration at half of the fitted maximal effect; nearly all actives have a fitted effect of over 45% in size
# Lassa entry inh: inhibitors of Lassa virus binding or cell entry; Lassa virus pseudotype entry inhibition, cell reporter; Potency, µM (series often up to 37.9 µM), inactives show at the highest dose activity change, negative = inhibition, actives largely listed as inhibitors; 1.2% of 300,000 active; AID 540256; calls by dose curve; tested in HEK293 cells; further: potency means the concentration at half of the fitted maximal effect; nearly all actives have a fitted effect of over 50% in size
# * hit, by the source's call; i = inactive; u = inconclusive; x = no result shown; + = active, no number; [ ] = another dose, or the depositor's remark. Shown are actives, neighbours in structure and some others; about 6.5% of the full set was active somewhere. On the % scale 0 is the no-effect control and ±100 the full control effect.
SMILES,VACV Venus inh,Marburg entry inh,Vaccinia mCherry,HCMV inh,FMDV inh,Lassa entry inh
O=C(Nc1nc(-c2ccc(F)cc2)cs1)c1ccc(N2C(=O)CCC2=O)cc1,-29%,u,i,-10,u,-14%
CCOc1ccc(CNC(=O)c2ccc3c(c2)c(C)c(C)n3Cc2ccc(Cl)cc2)cc1,-14%,x,-18%,0,-8%,-1%[46.1 µM]
Cc1cnc2ccc(I)cc2c1/C=C/c1ccc(N(C)C)cc1,-19%,x,-25%,x,x,x
COc1ccc(S(=O)(=O)N(CC(=O)N2CCc3ccccc3C2)c2ccc(C)cc2)cc1,-10%,-21%[46.1 µM],-13%,-1,33%,6.3µM*
Cc1c(-c2nsc(NC(=O)c3cccs3)n2)nnn1-c1ccc(Br)cc1,u,x,-32%,-92*,35%,u
CCC(=O)NC1=C(NC(C)c2ccccc2)C(=O)c2ccccc2C1=O (configuration not stated),5%,1%,10%,-10,-14%,6%
N=c1c2c(-c3ccccc3)c(-c3ccccc3)n(Cc3ccco3)c2ncn1CCN1CCOCC1,x,10µM*,x,-33,-2%,u
Cc1cn2c(=O)cc(COC(=O)c3cccc(NC(=O)C(C)Oc4ccccc4)c3)nc2s1 (configuration not stated),-15%,x,i,-64*,6%,-2%[46.1 µM]
N#C/C(=N\Nc1cccc(Cl)c1)C(=O)c1ccccc1,x,u,x,-87*,18%,u
Cn1nnnc1SCCNCc1ccccc1OCc1ccc(Cl)cc1Cl,-16%[7.34 µM],8%[46.1 µM],i[7.34 µM],-39,u,-27%[46.1 µM]
COC(=O)c1ccccc1-c1cc(C)cc2c1OC(CNC(=O)c1cc(C)n(C)n1)C2 (configuration not stated),-10%,x,i,x,20%,x
Cc1scc(C(=O)NNC(=S)NCC2CCCO2)c1-c1ccccc1 (configuration not stated),-13%,u,-1%,-62*,-18%,-2%
Cn1c(=O)c(=O)n(C)c2cc(NS(=O)(=O)c3ccc(Br)cc3)c(Cl)cc21,-7%,-13%[46.1 µM],-13%,21,26%,-1%[46.1 µM]
O=c1c(Cl)cc(Cl)nn1-c1ccccc1,-10%,16µM*,-5%,-66*,35µM*,u
COc1ccc2c3c(n(C)c2c1)[C@@H](CO)N(S(C)(=O)=O)CC31CCN(C(=O)C2CCCC2)CC1,x,x,x,6,x,x
Cc1sc2ncnc(N3CCN(S(=O)(=O)c4ccc(Br)cc4)CC3)c2c1C,-14%,3%,i,1,u,-15%
Cc1ccc(OCC(=O)Nc2ccc3c(c2)nc(CCN2CCCCC2)n3C)cc1,x,x,x,-72*,-15%,x
COc1ccc(C(CNC(=O)c2cccc(S(=O)(=O)Nc3ccccc3OC)c2)N2CCCCC2)cc1 (configuration not stated),-18%,u,-8%,-99*,-19%,u
CCN1CCN(Cc2ccc(NC(=O)c3cccc(-c4ccc5nc(NC(=O)C6CC6)sc5n4)c3)cc2C(F)(F)F)CC1,x,x,x,-99*,x,x
COc1ccccc1NC(=O)c1ccccc1Nc1ccccc1,-19%,-6%,-6%,-23,-16%,-15%
CC(OC(=O)C1CCN(S(=O)(=O)c2ccc(C(C)(C)C)cc2)CC1)C(=O)N(C)C1CCCCC1 (configuration not stated),x,x,x,u,40µM*,x
CC1=C(C(=O)Nc2ccc(Cl)cc2)C(c2cccs2)n2nc(SCc3cccc(C)c3)nc2N1 (configuration not stated),-4%,-2%[46.1 µM],-9%,9,-6%,0%[46.1 µM]
COc1cc2nc(C3CCC3)nc(N3CCN(c4ccccn4)CC3)c2cc1OC,-8%,u,-11%,x,18µM*,u
COc1cc(CCC(=O)Nc2cccc(C(F)(F)F)c2)cc(OC)c1OC,-11%,u,-19%,-28,0%,9%
Cc1c(CNCCCc2ccccc2)c(C(=O)O)c(C)n1Cc1cccc(Cl)c1,1%,u,9%,-28,4%,-3%[46.1 µM]
SMILES,VACV Venus inh,Marburg entry inh,Vaccinia mCherry,HCMV inh,FMDV inh,Lassa entry inh
CCCc1cc(=O)oc2cc(C)cc(OCC(=O)Nc3cccnc3)c12,x,x,x,+,-15%,x
CCOC(=O)C1=C(COC(=O)Cc2ccc(Cl)cc2)NC(=O)NC1C (configuration not stated),x,x,x,-73*,-20%,x
O=C(NCC(c1cccnc1)N1CCc2ccccc2C1)C(=O)Nc1cccc(Cl)c1 (configuration not stated),-17%,x,-18%,1,0%,24%[46.1 µM]
C/C(=N\Nc1nc(N2CCCCCC2)nc(N2CCCCCC2)n1)c1ccccc1,x,x,x,-66*,-22%,x
CCCCN(CC)C(=O)CSc1nc2n[nH]c(C)c2c(=N)n1-c1cccc(OC)c1,u,x,u,77,-20%,u
Cc1ccc(S(=O)(=O)Nc2cccnc2Oc2ccc(Cl)cc2)cc1,x,x,x,14,-17%,x
COc1ccc(-c2csc(NC(=O)CS(=O)(=O)c3ccccc3)n2)cc1,-16%,u,-8%,12,u,u
COc1ccc(/C=N/NC(=O)c2[nH]c3ccc(Br)cc3c2-c2ccccc2)cc1,u,u,u,x,-18%,u
O=C(N/N=C/c1ccc(O)cc1O)c1ccc(CN2C(=O)c3cccc4cccc2c34)cc1,u,3.2µM*,2.5µM*,-101*,-19%,5.2µM*
NC(=O)C1=CC2C3C=CC2(O)C(=O)OC3O1 (configuration not stated),-14%,u,-11%,-97*,u,7.1µM*
Cc1ccc(CNc2nnc(C)c3nnn(Cc4ccc(F)cc4)c23)cc1,-33%,10%[46.1 µM],u,6,1%,0%[46.1 µM]
O=C(c1ccc(Cl)c(S(=O)(=O)N2CCCC2)c1)N1CCN(c2ccc(F)cc2)CC1,-27%,u,u,-87*,u,u
CC(=O)N1CCc2cc(NC(=O)C3(C)CCN3Cc3ccccc3Cl)ccc21 (configuration not stated),39%,x,u,-78*,-3%,x

# Compound activity from PubChem BioAssay.
